Measurements as given in PubChem BioAssay (NCATS).
Inconclusive results are not listed. The source holds several records for some structures; these can differ, active in one and inactive in another. Activity calls are given as the source filed them. Unless noted, calls come from the whole dose curve; as a rule, active = well fitted curve in the direction sought with a large enough effect; inconclusive = small, poorly fitted or top-dose-only effect, or another doubt; inactive = no such curve, though single readings can be large; an effect the other way counts as inactive or inconclusive.

Columns and labels:
[1] = test system: Zika virus NS2B-NS3 protease; test: Primary screen GU AMC qHTS for Zika virus inhibitors (AID 1347154);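 note: 0% = no-inhibitor control and -100% = no-enzyme control; nearly all actives have a fitted effect of over 70% in size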
Outline: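 Unlinked Zika NS2B hydrophilic domain–NS3 protease complex at 25 nM in 10 mM Tris-HCl pH 8.0, 0.01% Tween 20, with an AMC peptide substrate. Fluorescence change (340/450 nm) over 15 min at room temperature, normalized to controls, fitted to 4-parameter Hill.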

[2] = Counterscreen qHTS for small molecule stabilizers of the endoplasmic reticulum resident proteome: GLuc-NoTag assay (AID 1508627);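 note: series mostly up to about 76 µM; 0% = thapsigargin alone and -100% = DMSO vehicle control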
Outline: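 Counterscreen line: SH-SY5Y-GLuc-NoTag. Seed, 5 h; compound, 19 h; thapsigargin 100 nM, 4 h; 37C/5% CO2. Readout: secreted GLuc luminescence, coelenterazine 0.07x final, no lysis.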

[3] = target: Cytochrome P450 1A2 (Homo sapiens) (UniProt P05177); test: p450-cyp1a2 (AID 410; calls by dose curve; note: potency is the fitted concentration of half-maximal effect)
Outline: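 O-Demethylation of luciferin 6' methyl ether by human CYP1A2 is monitored as luciferase luminescence. Substrate sits at Km (100uM); enzyme is 20nM. Values are scaled to 57 uM furafylline as maximal inhibition.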

[4] = target: Glucocorticoid receptor (Homo sapiens) (UniProt P04150); test: GR-GFP Redistribution (AID 450;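 active = compounds whose dose series gives a full or clear partial fitted curve of increased nuclear translocation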; note: potency is the fitted concentration of half-maximal effect); conditions: U2OS GR-GFP nuclear translocation, laser cytometry, 2 h
[5] = target: Glucocorticoid receptor (Homo sapiens) (UniProt P04150); test: GR-EFC Redistribution (AID 451; calls by dose curve; note: potency is the fitted concentration of half-maximal effect); conditions: CHO-K1 GR-EFC translocation, beta-gal luminescence, 2 h
Outline: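 CHO-K1 cells expressing nuclear EA and GR-ED fragments of b-gal; compounds titrated up to 46 uM final, 2 h at 37 C. GR nuclear translocation read as complemented b-gal luminescence after 1 h RT detection.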

[6] = target: Mitogen-activated protein kinase 10 (Mus musculus) (UniProt Q61831); test: JNK3 AlphaScreen Assay (AID 530; active = well fitted curve in either direction with a large enough effect, not every such curve was filed as active;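 note: kinase came from lysate of stimulated human HepG2 cells; signal reports phosphorylation of biotinylated GST-cJun 1-79 at Ser73 with 10 µM ATP; series mostly up to about 57 µM; % is set by controls: 0 for no effect and ±100 for the full control effect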)
Outline: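 Activity was read by AlphaScreen after JNK3-containing HepG2 lysate (cytokine pre-activated) phosphorylated biotinylated GST-cJun with 10 uM ATP at room temperature. Phospho-Ser73 cJun antibody with Protein-A acceptor beads provided detection.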

[7] = target: Cytochrome P450 2C9 (Homo sapiens) (UniProt P11712); test: qHTS Assay for Inhibitors and Substrates of Cytochrome P450 2C9 (AID 883); note: potency is the fitted concentration of half-maximal effect; nearly all actives have a fitted effect of over 60% in size
Outline: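 Signal: luciferase luminescence reporting luciferin produced by CYP2C9. Conditions: 10nM enzyme, Luciferin-H 100uM at KM, 25mM KPO4, 37C, 60 min NADPH-driven reaction. Reference: 57uM sulphaphenazole as 100% inhibition.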

[8] = target: Cytochrome P450 2C19 (Homo sapiens) (UniProt P33261); test: qHTS Assay for Inhibitors and Substrates of Cytochrome P450 2C19 (AID 899); note: potency is the fitted concentration of half-maximal effect; nearly all actives have a fitted effect of over 60% in size
Outline: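 Signal comes from luciferase acting on luciferin released by CYP2C19-mediated hydroxylation of Luciferin-H EGE, 10uM (KM). Assay mix: 5nM enzyme, 50mM KPO4; 60 min at 37C with NADPH regeneration. Data normalized against 57uM ketoconazole.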

[9] = target: Ubiquitin carboxyl-terminal hydrolase 1 (Homo sapiens) (UniProt O94782); test: Inhibitors of USP1/UAF1: Pilot qHTS (AID 504865);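 note: rhodamine fluorescence freed from ubiquitin-rhodamine substrate followed over time; top concentration of the series differs between compounds; % is set by controls: 0 for no effect and ±100 for the full control effect; nearly all actives have a fitted effect of over 35% in size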
Outline: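 Enzyme-free wells gave the negative control, while test wells held 1nM USP1/UAF1 preincubated with compound for 15 min at room temperature. Ub-Rho at 150nM final started the reaction, and fluorescence at 480/540 nm was recorded kinetically.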

[10] = target: DNA dC->dU-editing enzyme APOBEC-3G (Homo sapiens) (UniProt Q9HC16); test: qHTS for inhibitors of Vif-A3G interactions: Validation (AID 588379); note: 0% is about no effect
Outline: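 Yellow fluorescence (Ex 488, Em 500-530) of Vif-coexpressing HeLa A3G-eYFP cells, scanned by Acumen cytometer, reports blocked A3G degradation. Cells plated at 700/well overnight at 37 deg C before compound addition, then a further overnight compound incubation at 37 deg C.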

[11] = Confirmatory qHTS for small molecule stabilizers of the endoplasmic reticulum resident proteome: Secreted ER Calcium Modulated Protein (SERCaMP) assay (AID 1508628); note: nearly all actives have a fitted effect of over 40% in size; note: potency is the fitted concentration of half-maximal effect
Outline: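 Reporter secretion upon ER calcium depletion (100 nM thapsigargin, 4 h, 37C) is measured as medium luminescence with coelenterazine, after 16 h compound pretreatment of SH-SY5Y-GLuc-SERCaMP cells; primary at three concentrations up to 38.3 uM, follow-up at 11 (up to 76.6 uM).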

[12] = Validation of Assay for Modulators of Lamin A Splicing (AID 1459; active = well fitted curve in the direction sought with a large enough effect in the signal ratio; the % refers to the signal ratio;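 note: cells exposed to compound for two days before reading; 0% is about no effect; ratio rise marks activators and ratio drop marks inhibitors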)
Outline: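 Dual-reporter HeLa S3 line (lamin A-EGFP minigene, DsRed2) treated with compounds 48 hrs, 0.5% DMSO final. Endpoint: EGFP/DsRed2 total intensity ratio from laser-scanning microplate cytometry.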

[13] = target: DNA repair nuclease/redox regulator APEX1 (Homo sapiens) (UniProt P27695); test: qHTS Validation Assay for Inhibitors of the Human Apurinic/apyrimidinic Endonuclease 1 (APE1) (AID 1705;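 note: TAMRA fluorescence gain over two minutes as APE1 cuts a quenched THF abasic duplex; series mostly up to about 57 µM; % is set by controls: 0 for no effect and ±100 for the full control effect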)
Outline: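 Substrate: 50 nM final fluorophore/quencher THF-abasic duplex. Enzyme preincubated with compounds 15 min, RT. Progress derived from fluorescence difference, third minus first kinetic read.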

[14] = qHTS for differential inhibitors of proliferation of Plasmodium falciparum line 7G8 (AID 1815);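 note: potency is the fitted concentration of half-maximal effect; parasite growth measured after three days of incubation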
[15] = qHTS for differential inhibitors of proliferation of Plasmodium falciparum line GB4 (AID 1816); conditions: Potency: Plasmodium falciparum GB4 proliferation inhibition;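 note: potency is the fitted concentration of half-maximal effect; parasite growth measured after 72 h incubation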
[16] = qHTS for differential inhibitors of proliferation of Plasmodium falciparum line 3D7 (AID 1876); note: potency is the fitted concentration of half-maximal effect
[17] = qHTS for differential inhibitors of proliferation of Plasmodium falciparum line D10 (AID 1877);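 note: potency is the fitted concentration of half-maximal effect; parasites grown with compound for 72 h before DNA staining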
[18] = qHTS for differential inhibitors of proliferation of Plasmodium falciparum line Dd2 (AID 1882); conditions: Potency: Plasmodium falciparum Dd2 proliferation inhibition; note: potency is the fitted concentration of half-maximal effect; nearly all actives have a fitted effect of over 65% in size
Outline: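 SYBR Green DNA fluorescence (ex 485, em 535 nm) after overnight lysis quantifies parasite growth; compound exposure lasted 72 h at 37 C on infected red cells at 2.5% hematocrit, 0.3% parasitemia (final). Artemisinin 0.29 uM and vehicle wells define normalization.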

[19] = qHTS for differential inhibitors of proliferation of Plasmodium falciparum line W2 (AID 1883); conditions: Potency: Plasmodium falciparum W2 proliferation inhibition;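 note: potency is the fitted concentration of half-maximal effect; parasites grown with compound for 72 h before lysis and staining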
[20] = qHTS for differential inhibitors of proliferation of Plasmodium falciparum line HB3 (AID 1886); conditions: Potency: Plasmodium falciparum HB3 proliferation inhibition;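 note: potency is the fitted concentration of half-maximal effect; parasites grown with compound for 72 h before SYBR Green readout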
[21] = target: ATP-dependent DNA helicase Q1 (Homo sapiens) (UniProt P46063); test: qHTS Validation Assay for Inhibitors of RecQ-Like Dna Helicase 1 (RECQ1) (AID 2353);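 note: plate controls were DMSO vehicle for no effect and enzyme-free control for full effect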
Outline: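 RECQ1T1 50 nM; forked duplex (20 bp + 30-nt ss tails) 200 nM, ATP 2 mM final; pH 8.0, 2 mM MgCl2, 2.5 ug/ml poly(dI-dC); 15 min compound preincubation; discontinuous kinetic read over 2 h at RT.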

[22] = target: M-phase phosphoprotein 8 (Homo sapiens) (UniProt Q99549); test: qHTS Validation Assay for Inhibitors for MPP8 Chromodomain Interactions with Methylated Histone Tails (AID 488949);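 note: 50 nM MPP8 with 50 nM peptide preformed then compounds added for 30 min; AlphaScreen signal from MPP8 chromodomain bound to biotinylated H3K9me3 peptide; top concentration of the series differs between compounds; % is set by controls: 0 for no effect and ±100 for the full control effect; nearly all actives have a fitted effect of over 55% in size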
Outline: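 Chemiluminescent proximity assay: histidine-tag capture via nickel acceptor beads, biotin peptide via streptavidin donor beads. Protein and peptide each at 50 nM, pH 7.4, with 30 min incubations at room temperature for complex formation, compound exposure and bead binding.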

[23] = target: Thyrotropin receptor (Homo sapiens) (UniProt P16473); test: qHTS Assay for Antagonists of the Thyroid Stimulating Hormone Receptor (AID 488980); note: series mostly up to about 58 µM; 0% is about no effect
Outline: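 Inhibition of TSH-stimulated cAMP accumulation was quantified by homogeneous time-resolved FRET in TSHR-transfected HEK293 cells. Agonist: TSH, 4 nM final (EC80).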

[24] = target: Thyrotropin-releasing hormone receptor (Homo sapiens) (UniProt P34981); test: qHTS for Small Molecule Agonists and Allosteric Enhancers of Human TRH Receptor: Validation Screen for Agonists (AID 493127;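 active = calcium activation more than 3 SD above the typical response in the agonist read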;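 note: intracellular calcium rise by fluo-8 fluorescence before TRH EC20 addition; 0% is about no effect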); conditions: TRH receptor agonist cell assay; at 2 µM; stronger effect = higher value
Outline: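 Compounds are added by online pintool to dye-loaded TRHR cells while fluorescence is recorded every second. A rise in calcium signal during the agonist read marks activation; a later 10 nM TRH addition (EC20) serves the separate enhancer mode.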

[25] = target: Galactokinase (Homo sapiens) (UniProt P51570); test: qHTS Validation Assay for Inhibitors of Human Galactokinase (GALK) (AID 493189); note: 0% is about no effect
Outline: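 Enzyme activity is inferred from ATP consumption: human GALK phosphorylates galactose (100 uM) using 35 uM ATP for 1 h at room temperature, and luciferase-based Kinase-Glo Plus reports unconsumed ATP.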

[26] = target: Voltage-gated inwardly rectifying potassium channel KCNH2 (Homo sapiens) (UniProt Q12809); test: qHTS Assay for Small Molecule Inhibitors of the Human hERG Channel Activity (AID 588834);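 note: potency is the fitted concentration of half-maximal effect; lower thallium flux fluorescence means stronger hERG block; nearly all actives have a fitted effect of over 50% in size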
Outline: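 Homogeneous FluxOR thallium flux assay using hERG-expressing U2OS cells (BacMam). Compound treatment about 10 minutes preceded stimulation; reduced fluorescence taken as channel block.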

[27] = Primary qHTS for small molecule stabilizers of the endoplasmic reticulum resident proteome: Secreted ER Calcium Modulated Protein (SERCaMP) assay (AID 1508630); note: % is set by controls: 0 for no effect and ±100 for the full control effect
Outline: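 The SH-SY5Y reporter protocol was run at 3 concentrations up to 38.3 uM (primary) or 11 concentrations (follow-up): 16 h compound, 100 nM thapsigargin for 4 h, then extracellular luciferase luminescence.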

Chain of Glucocorticoid receptor (Homo sapiens) (P04150 whole entry, looked up, the tested form may be a part): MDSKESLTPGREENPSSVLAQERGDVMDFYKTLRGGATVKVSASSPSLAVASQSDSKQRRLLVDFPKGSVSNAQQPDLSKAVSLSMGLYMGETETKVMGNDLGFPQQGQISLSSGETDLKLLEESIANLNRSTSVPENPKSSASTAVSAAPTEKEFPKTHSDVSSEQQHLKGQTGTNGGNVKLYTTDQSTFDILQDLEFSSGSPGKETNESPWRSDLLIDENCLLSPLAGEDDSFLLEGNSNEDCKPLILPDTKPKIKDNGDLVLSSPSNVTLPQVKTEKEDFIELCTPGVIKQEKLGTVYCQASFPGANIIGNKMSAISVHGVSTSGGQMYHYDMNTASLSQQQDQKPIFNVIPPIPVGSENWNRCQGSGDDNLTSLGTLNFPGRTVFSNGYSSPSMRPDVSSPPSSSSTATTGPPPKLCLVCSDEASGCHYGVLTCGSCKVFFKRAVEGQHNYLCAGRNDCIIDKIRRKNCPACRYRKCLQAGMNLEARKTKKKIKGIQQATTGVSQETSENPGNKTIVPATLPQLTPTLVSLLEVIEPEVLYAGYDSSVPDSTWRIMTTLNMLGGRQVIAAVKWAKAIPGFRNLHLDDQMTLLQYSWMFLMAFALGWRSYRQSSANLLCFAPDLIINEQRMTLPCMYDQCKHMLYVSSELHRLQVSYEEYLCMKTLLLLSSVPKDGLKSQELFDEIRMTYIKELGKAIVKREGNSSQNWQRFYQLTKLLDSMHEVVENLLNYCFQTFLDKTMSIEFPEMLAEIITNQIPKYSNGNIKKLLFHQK
Chain of DNA dC->dU-editing enzyme APOBEC-3G (Homo sapiens) (Q9HC16 whole entry, looked up): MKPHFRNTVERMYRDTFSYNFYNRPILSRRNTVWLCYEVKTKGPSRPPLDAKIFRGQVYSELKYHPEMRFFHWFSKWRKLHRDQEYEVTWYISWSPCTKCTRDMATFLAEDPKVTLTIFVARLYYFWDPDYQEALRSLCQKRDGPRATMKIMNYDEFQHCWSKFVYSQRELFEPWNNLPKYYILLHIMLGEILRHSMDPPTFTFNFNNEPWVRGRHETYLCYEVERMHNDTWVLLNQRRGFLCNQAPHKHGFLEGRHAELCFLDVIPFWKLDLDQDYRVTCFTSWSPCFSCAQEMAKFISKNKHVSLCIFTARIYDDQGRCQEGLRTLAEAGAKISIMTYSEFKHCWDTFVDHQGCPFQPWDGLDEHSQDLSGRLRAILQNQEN
Chain of Cytochrome P450 2C9 (Homo sapiens) (P11712 whole entry, looked up): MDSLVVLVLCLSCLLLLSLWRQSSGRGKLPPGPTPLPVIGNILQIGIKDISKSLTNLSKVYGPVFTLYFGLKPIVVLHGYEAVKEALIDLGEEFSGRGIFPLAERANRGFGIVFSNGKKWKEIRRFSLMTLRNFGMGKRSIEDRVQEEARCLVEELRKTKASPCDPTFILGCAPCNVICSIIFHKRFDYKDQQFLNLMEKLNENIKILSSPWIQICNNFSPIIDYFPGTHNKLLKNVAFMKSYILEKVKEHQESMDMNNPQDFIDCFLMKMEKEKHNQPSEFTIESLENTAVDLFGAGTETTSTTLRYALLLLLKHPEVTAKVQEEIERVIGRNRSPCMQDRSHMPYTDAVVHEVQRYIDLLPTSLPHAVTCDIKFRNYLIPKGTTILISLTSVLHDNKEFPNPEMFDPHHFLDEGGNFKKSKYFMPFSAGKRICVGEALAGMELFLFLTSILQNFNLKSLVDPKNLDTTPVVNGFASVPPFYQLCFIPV
Chain of DNA repair nuclease/redox regulator APEX1 (Homo sapiens) (P27695 whole entry, looked up): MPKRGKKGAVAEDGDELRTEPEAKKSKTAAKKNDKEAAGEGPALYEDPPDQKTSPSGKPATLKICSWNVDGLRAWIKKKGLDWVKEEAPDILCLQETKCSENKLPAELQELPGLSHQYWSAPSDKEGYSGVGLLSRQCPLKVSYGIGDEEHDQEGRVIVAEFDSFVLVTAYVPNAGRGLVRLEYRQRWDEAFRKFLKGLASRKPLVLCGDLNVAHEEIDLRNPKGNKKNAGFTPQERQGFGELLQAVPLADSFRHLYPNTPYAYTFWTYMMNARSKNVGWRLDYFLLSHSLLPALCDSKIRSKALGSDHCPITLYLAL
Chain of Thyrotropin receptor (Homo sapiens) (P16473 whole entry, looked up): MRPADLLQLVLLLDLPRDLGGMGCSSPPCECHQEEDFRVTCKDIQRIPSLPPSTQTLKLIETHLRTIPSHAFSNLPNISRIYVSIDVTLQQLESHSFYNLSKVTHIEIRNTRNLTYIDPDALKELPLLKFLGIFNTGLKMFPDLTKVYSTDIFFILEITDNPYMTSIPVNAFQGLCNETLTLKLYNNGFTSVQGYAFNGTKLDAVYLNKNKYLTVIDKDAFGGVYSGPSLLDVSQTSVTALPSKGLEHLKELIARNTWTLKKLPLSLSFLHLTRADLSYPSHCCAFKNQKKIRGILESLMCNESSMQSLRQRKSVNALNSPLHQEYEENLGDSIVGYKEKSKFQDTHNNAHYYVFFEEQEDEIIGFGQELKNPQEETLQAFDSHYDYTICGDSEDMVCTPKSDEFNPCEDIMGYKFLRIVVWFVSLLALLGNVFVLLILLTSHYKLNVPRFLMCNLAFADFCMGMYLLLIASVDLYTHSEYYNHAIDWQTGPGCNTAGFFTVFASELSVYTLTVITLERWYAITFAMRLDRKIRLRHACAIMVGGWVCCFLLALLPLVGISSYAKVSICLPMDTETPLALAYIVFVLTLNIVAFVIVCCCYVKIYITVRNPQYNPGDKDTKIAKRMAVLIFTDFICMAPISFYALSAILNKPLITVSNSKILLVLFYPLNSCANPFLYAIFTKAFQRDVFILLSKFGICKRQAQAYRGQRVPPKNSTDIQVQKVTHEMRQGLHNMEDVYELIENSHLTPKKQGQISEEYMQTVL
Chain of Cytochrome P450 1A2 (Homo sapiens) (P05177 whole entry, looked up): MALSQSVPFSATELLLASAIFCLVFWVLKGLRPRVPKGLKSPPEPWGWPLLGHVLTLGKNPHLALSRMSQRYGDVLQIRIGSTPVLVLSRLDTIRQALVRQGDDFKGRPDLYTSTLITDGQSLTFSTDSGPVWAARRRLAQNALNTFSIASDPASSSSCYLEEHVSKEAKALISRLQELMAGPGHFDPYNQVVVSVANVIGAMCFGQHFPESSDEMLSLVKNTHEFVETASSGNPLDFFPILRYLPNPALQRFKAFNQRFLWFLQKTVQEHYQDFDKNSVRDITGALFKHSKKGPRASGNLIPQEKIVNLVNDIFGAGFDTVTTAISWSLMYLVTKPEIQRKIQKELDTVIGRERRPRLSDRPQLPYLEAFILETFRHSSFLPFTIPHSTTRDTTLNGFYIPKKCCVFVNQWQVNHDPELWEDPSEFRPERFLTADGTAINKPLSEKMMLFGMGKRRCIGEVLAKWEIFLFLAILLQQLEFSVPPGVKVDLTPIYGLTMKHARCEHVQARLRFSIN
Chain of M-phase phosphoprotein 8 (Homo sapiens) (Q99549 whole entry, looked up): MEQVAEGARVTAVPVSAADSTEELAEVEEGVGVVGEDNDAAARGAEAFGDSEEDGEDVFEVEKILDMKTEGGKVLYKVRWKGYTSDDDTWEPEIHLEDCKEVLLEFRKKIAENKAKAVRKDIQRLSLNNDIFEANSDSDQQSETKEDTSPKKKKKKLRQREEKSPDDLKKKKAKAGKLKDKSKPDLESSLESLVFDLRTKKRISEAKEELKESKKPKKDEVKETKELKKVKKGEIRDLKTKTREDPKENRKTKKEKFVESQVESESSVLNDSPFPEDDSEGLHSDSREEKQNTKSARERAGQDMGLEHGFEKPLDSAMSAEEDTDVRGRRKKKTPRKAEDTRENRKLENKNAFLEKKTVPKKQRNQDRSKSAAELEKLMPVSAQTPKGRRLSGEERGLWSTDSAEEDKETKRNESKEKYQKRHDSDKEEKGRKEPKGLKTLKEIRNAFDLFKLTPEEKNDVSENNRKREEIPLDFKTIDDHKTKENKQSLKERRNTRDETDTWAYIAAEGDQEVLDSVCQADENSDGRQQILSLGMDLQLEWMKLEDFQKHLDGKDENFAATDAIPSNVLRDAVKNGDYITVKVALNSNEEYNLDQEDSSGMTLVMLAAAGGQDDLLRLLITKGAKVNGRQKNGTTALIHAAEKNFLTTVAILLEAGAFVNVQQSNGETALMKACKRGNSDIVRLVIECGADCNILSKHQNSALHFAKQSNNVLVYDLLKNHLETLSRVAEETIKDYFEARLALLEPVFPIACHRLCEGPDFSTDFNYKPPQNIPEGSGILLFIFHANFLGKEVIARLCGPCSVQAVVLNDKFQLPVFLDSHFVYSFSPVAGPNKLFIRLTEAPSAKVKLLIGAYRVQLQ
Chain of Thyrotropin-releasing hormone receptor (Homo sapiens) (P34981 whole entry, looked up): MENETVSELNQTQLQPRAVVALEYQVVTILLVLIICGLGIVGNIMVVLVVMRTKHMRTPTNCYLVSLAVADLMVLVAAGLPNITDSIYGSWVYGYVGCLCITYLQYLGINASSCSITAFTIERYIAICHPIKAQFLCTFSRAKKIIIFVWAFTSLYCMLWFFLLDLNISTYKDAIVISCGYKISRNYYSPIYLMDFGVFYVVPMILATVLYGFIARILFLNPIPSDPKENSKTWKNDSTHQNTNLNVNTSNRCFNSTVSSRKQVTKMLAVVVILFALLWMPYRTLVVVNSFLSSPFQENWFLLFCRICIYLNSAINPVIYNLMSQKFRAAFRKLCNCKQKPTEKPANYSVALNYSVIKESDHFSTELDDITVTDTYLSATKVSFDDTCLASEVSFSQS
Chain of Cytochrome P450 2C19 (Homo sapiens) (P33261 whole entry, looked up): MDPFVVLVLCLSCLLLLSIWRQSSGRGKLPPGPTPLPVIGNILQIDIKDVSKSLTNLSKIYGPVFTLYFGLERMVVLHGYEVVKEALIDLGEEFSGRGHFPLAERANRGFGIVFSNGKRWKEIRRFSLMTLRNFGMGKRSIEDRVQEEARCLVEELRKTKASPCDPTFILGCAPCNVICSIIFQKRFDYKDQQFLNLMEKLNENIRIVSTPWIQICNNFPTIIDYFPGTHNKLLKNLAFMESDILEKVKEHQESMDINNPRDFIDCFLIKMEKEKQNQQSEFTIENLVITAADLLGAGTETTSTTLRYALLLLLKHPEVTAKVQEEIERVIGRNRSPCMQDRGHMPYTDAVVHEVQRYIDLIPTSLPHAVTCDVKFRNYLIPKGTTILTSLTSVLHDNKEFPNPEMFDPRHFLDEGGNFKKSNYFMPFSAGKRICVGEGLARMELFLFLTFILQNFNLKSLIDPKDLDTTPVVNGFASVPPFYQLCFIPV

COc1ccc(NC(=O)c2cc(OCCCN(C)C)nn2Cc2ccccc2)cc1
inactive: Potency [1] | Potency [2]

CC(C)N1CCN(c2ccc(C(=O)c3c(-c4ccc(O)cc4)sc4cc(O)ccc34)cc2)CC1
inactive: Potency [1] | Potency [2]

COc1cc(N)c(Cl)cc1C(=O)N[C@H]1CCN(CCCOc2ccc(F)cc2)C[C@@H]1OC
active: Potency [3] 25.1 µM | Potency [7] 1 µM | Potency [8] 0.794 µM
inactive: Potency [4] > 46 µM | Potency [5] > 46 µM | Potency [6] | Potency [9] | Potency [10] | Potency [1] | Potency [2]

C=C[C@H]1CN2CCC1C[C@@H]2C(O)c1ccnc2ccc(OC)cc12 (stereo partly drawn)
inactive: Potency [1] | Potency [2]
39.8 µM (active) and inactive: Potency [11]

FC(F)(F)c1cc(CO[C@H]2CCCN[C@H]2c2ccccc2)cc(C(F)(F)F)c1
active: Potency [14] 7.94 µM | Potency [15] 11.2 µM | Potency [16] 11.2 µM | Potency [17] 11.2 µM | Potency [18] 12.6 µM | Potency [19] 7.08 µM | Potency [20] 12.6 µM | Potency [26] 8.91 µM
inactive: Potency [4] > 46 µM | Potency [5] > 46 µM | Potency [6] | outcome [12] | Potency [13] | Potency [21] | Potency [22] | outcome [23] | activation [24] 2.81% | outcome [25] | Potency [10] | Potency [1] | Potency [27]
